# Assay results reported in PubChem BioAssay (NCATS).
# Where “and” joins values, the source holds several entries; their conditions need not be identical. Equal entries are not always repeated. Records with an inconclusive call do not appear. Entries that show only a call come without a potency. Calls of active or inactive are those of the source. Unless noted, calls follow the shape of the dose curve; as a rule, active = well fitted cell-killing curve with a large enough effect; inconclusive = small, poorly fitted or top-dose-only effect; inactive = flat fitted curve, though single readings scatter.
# Key:
# [1] = Cell Viability - LYMP2-008 (AID 980);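 also: cells exposed to compound for 24 h at 37 °C; nearly all actives have a fitted effect of over 60% in size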
# Summary of the method: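 Acute cytotoxicity is scored as concentration-dependent loss of cellular ATP in a human lymphoblastoid line after 24 hr treatment at 37 C. ATP is quantified by luciferase luminescence.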
# [2] = Cell Viability - LYMP2-010 (AID 981);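 also: cells exposed to compound for 24 hours at 37 °C; nearly all actives have a fitted effect of over 55% in size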
# Summary of the method: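 Acute toxicity is scored as a concentration-dependent loss of cellular ATP in human lymphoblastoid cells after 24 hr compound exposure in complete medium. Tetraoctylammonium bromide is the positive control.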
# [3] = Cell Viability - LYMP2-012 (AID 982);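 also: cellular ATP by luciferase luminescence where a drop means cytotoxicity; cells exposed to compound for one day before reading; nearly all actives have a fitted effect of over 55% in size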
# [4] = Cell Viability - LYMP2-014 (AID 983);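 also: series mostly up to about 92 µM; cells exposed to compound for 24 h at 37 °C; nearly all actives have a fitted effect of over 50% in size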
# Summary of the method: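 Decrease in intracellular ATP after 24 hr treatment at 37 C, measured by luciferase luminescence, indicated cytotoxicity. Concentration-response data were fitted with the standard Hill equation to give AC50.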
# [5] = Cell Viability - LYMP2-016 (AID 984);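 also: cells exposed to compound for 24 hours at 37 °C; nearly all actives have a fitted effect of over 55% in size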
# Summary of the method: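 Human lymphoblastoid cells (LYMP2-016), 2500/well in complete medium, preincubated 5 hr at 37 C, then compound-treated 24 hr at 37 C. Intracellular ATP read by CellTiter-Glo luminescence after 30 min at room temperature; AC50 from Hill-equation concentration-response fits.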
# [6] = Cell Viability - LYMP2-018 (AID 985);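 also: compound exposure lasted 24 hr at 37 °C; nearly all actives have a fitted effect of over 50% in size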
# Summary of the method: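 Acute cytotoxicity is scored as a concentration-dependent drop in intracellular ATP after 24 hr exposure of the lymphoblastoid line in complete culture medium, measured by luciferase luminescence. Potency is expressed as AC50 from Hill modelling.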
# [7] = Cell Viability - LYMP2-020 (AID 986);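 also: series mostly up to about 92 µM; cells exposed to compound for 24 h at 37 °C; nearly all actives have a fitted effect of over 55% in size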
# Summary of the method: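 Acute cytotoxicity in a human lymphoblastoid line is scored as a concentration-dependent fall in cellular ATP after 24 hr at 37 C in complete medium. The positive control is tetraoctylammonium bromide, and potency is given as Hill-fit AC50.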
# [8] = Cell Viability - LYMP2-022 (AID 987); also: nearly all actives have a fitted effect of over 55% in size
# Summary of the method: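 Acute toxicity in a human lymphoblastoid line is scored as decreased intracellular ATP after 24 hr compound treatment at 37 C. ATP is measured by CellTiter-Glo luminescence; curves are fitted with the Hill equation to give AC50.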
# [9] = Cell Viability - LYMP2-024 (AID 988); also: nearly all actives have a fitted effect of over 60% in size
# Summary of the method: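 Acute toxicity is measured as concentration-dependent loss of intracellular ATP in a human lymphoblastoid line treated 24 hours at 37 C. Luciferase luminescence quantifies ATP; AC50 values come from standard Hill-equation modelling.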
# [10] = Cell Viability - LYMP2-026 (AID 989);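 also: cells exposed to compound for 24 h at 37 °C; nearly all actives have a fitted effect of over 50% in size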
# Summary of the method: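 Concentration-dependent loss of intracellular ATP in human lymphoblastoid cells after 24 hr at 37 C, quantified by luciferase luminescence. AC50 derived from standard Hill equation.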
# [11] = Cell Viability - LYMP1-002 - Assay at 24 hr (AID 993)
# Summary of the method: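 qHTS, LYMP1-002 lymphoblastoid, 24 h cpd, 37 C, CellTiter-Glo ATP luminescence; AC50 via Hill eq.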
# [12] = Cell Viability - LYMP1-002 - Assay at 40 hr (AID 994); also: nearly all actives have a fitted effect of over 60% in size
# Summary of the method: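 Viability in the human lymphoblastoid line was measured as intracellular ATP via CellTiter-Glo after 40 hr compound exposure. Tetraoctylammonium bromide served as positive control.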
# [13] = qHTS Assay for Identification of Small Molecule Inducers of Hypoxia Response (AID 2120; active = well fitted curve in the direction sought with a large enough effect in the signal ratio, with a control signal flat, not every such curve was filed as active; the % refers to the signal ratio)
# Summary of the method: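 Induction of beta-lactamase reporter activity was measured in CellSensor HRE-bla ME-180 cells after 17 h compound treatment at 37 degrees C, using CCF4 substrate and the 460nm/530nm emission ratio to derive AC50 values.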
# [14] = target: Estrogen receptor (Homo sapiens) (UniProt P03372); assay: qHTS assay for small molecule antagonists of estrogen receptor alpha signaling (AID 588513; active = well fitted curve in the direction sought with a large enough effect in the signal ratio, with a control signal flat, not every such curve was filed as active; the % refers to the signal ratio)
# Summary of the method: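 ER-alpha-UAS-bla GripTite HEK 293 cells in medium with 2% charcoal/dextran-treated FBS were preincubated 4 h at 37 C, dosed with compound (1:2 titration), stimulated with 0.5nM 17-beta-estradiol for 18 h, then read by CCF4 beta-lactamase fluorescence.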
# [15] = target: Estrogen receptor (Homo sapiens) (UniProt P03372); assay: qHTS assay for small molecule agonists of estrogen receptor alpha signaling (AID 588514; calls by dose curve; also: nearly all actives have a fitted effect of over 70% in size)
# Summary of the method: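 Reporter-gene assay. […] controls beta-lactamase in HEK 293 GripTite cells; after 18 hrs with compound, CCF4 substrate is added for 2 hrs and fluorescence is read.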
# [16] = target: Bile acid receptor (Homo sapiens) (UniProt Q96RI1); assay: qHTS assay for small molecule antagonists of farnesoid X receptor signaling (AID 588526; calls by dose curve)
# Summary of the method: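 Concentration-response titrations were fitted to the Hill equation for half-maximal inhibition and maximal response, with data normalised to 50 uM chenodeoxycholic acid and DMSO control wells. Cells: FXR-UAS-bla HEK293T, dialyzed FBS.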
# [17] = target: Bile acid receptor (Homo sapiens) (UniProt Q96RI1); assay: qHTS assay for small molecule agonists of farnesoid X receptor signaling (AID 588527; calls by dose curve; also: series mostly up to about 77 µM); details: HEK293T FXR-UAS-bla, beta-lactamase ratio, 16 h; stronger effect = higher value
# Summary of the method: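 Quantitative HTS used FXR-UAS-bla HEK293T cells with 16 h compound incubation at 37 C. EC50 values came from concentration-response curves normalized to chenodeoxycholic acid.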
# [18] = target: Peroxisome proliferator-activated receptor delta (Homo sapiens) (UniProt Q03181); assay: qHTS assay for small molecule agonists of peroxisome proliferator-activated receptor delta signaling (AID 588534; calls by dose curve)
# Summary of the method: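 Reporter cells were plated and held 5 hrs at 37 C before compounds were added. After 18 hrs at 37 C, CCF4 dye was loaded for 2 hrs at RT and fluorescence measured.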
# [19] = qHTS assay for small molecule antagonists of peroxisome proliferator-activated receptor delta signaling (AID 588535); details: HEK293T PPARd-UAS-bla, beta-lactamase FRET ratio, 18 h; 460 nm channel;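 also: cells co-treated with a PPAR-delta agonist as stimulator during compound exposure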
# Summary of the method: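 GeneBLAzer PPAR-delta-UAS-bla HEK293T cells in medium with 2% charcoal/dextran FBS were preincubated 5 hrs at 37 C, then given compounds, incubated 18 hrs at 37 C, and read by CCF4 beta-lactamase fluorescence; IC50 from Hill fits.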
# [20] = qHTS assay for small molecule agonists of retinoid X receptor alpha signaling (AID 588544; calls by dose curve); details: HEK293T RXRa-UAS-bla, beta-lactamase reporter, 18 h; 530 nm emission
# [21] = target: Retinoic acid receptor RXR-alpha (Homo sapiens) (UniProt P19793); assay: as above
# [22] = target: Thyroid hormone receptor beta (Homo sapiens) (UniProt P10828); assay: qHTS assay for small molecule agonists of thyroid hormone receptor beta signaling (AID 588545; calls by dose curve)
# Summary of the method: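 TR-UAS-bla GripTite HEK 293 cells (2500/well, medium with 2% charcoal/dextran FBS) were treated in agonist mode for 18 h at 37 C, titrated. Beta-lactamase was read by CCF4 ratio after 2 h; normalized to 10 nM T3 (100%) and DMSO, Hill-fitted for EC50 and efficacy.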
# [23] = qHTS assay for small molecule antagonists of retinoid X receptor alpha signaling (AID 588546; active = well fitted inhibition curve with a large enough effect in the signal ratio, with a control signal flat, not every such curve was filed as active; the % refers to the signal ratio;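 also: cells stimulated with 9-cis-retinoic acid as agonist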); details: HEK293T RXRa-UAS-bla, beta-lactamase ratio, antagonist mode; measured here: W530 green channel, cytotoxicity proxy
# Summary of the method: (§1)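 Beta-lactamase reporter inhibition, read as CCF4 fluorescence ratio (ex 405, em 460/530 nm) after 2 h at RT. HEK293T UAS-bla cells, 2500/well, were stimulated with 9-cis-RA at 500 or 100 nM final alongside test compound for 18 h at 37 C.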
# [24] = target: Retinoic acid receptor RXR-alpha (Homo sapiens) (UniProt P19793); assay: as above; details: HEK293T RXRa-UAS-bla, beta-lactamase ratio, antagonist mode
# Summary of the method: as §1
# Sequence of Retinoic acid receptor RXR-alpha (Homo sapiens) (P19793 whole entry, looked up): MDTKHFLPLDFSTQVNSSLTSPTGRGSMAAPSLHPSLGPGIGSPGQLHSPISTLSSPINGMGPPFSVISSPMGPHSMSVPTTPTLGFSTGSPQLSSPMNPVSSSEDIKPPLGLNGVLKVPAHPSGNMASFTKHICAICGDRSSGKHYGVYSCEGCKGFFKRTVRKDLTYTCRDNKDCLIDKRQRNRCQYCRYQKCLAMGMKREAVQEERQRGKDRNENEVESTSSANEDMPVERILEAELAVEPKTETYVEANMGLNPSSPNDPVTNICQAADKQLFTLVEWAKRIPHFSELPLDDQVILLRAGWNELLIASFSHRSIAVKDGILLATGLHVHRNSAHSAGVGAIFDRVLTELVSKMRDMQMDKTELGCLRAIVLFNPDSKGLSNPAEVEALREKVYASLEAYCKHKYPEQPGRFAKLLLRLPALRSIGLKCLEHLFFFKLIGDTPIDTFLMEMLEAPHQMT
# Sequence of Estrogen receptor (Homo sapiens) (P03372 whole entry, looked up): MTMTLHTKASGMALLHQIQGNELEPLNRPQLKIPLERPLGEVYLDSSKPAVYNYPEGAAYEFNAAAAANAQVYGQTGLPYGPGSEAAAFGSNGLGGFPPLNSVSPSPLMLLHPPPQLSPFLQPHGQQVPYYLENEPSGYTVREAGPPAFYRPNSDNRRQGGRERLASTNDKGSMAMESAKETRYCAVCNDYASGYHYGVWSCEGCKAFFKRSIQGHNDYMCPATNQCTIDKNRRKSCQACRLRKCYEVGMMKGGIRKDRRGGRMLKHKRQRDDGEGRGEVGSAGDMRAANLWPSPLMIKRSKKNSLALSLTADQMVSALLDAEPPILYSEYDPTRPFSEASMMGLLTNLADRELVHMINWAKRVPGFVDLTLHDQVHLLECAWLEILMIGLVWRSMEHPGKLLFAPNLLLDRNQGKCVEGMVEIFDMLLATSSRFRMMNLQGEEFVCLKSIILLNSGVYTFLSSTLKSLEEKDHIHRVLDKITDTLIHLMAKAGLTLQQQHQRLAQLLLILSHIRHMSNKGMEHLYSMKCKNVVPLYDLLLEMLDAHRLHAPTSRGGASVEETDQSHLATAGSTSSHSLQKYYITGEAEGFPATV
# Sequence of Bile acid receptor (Homo sapiens) (Q96RI1 whole entry, looked up): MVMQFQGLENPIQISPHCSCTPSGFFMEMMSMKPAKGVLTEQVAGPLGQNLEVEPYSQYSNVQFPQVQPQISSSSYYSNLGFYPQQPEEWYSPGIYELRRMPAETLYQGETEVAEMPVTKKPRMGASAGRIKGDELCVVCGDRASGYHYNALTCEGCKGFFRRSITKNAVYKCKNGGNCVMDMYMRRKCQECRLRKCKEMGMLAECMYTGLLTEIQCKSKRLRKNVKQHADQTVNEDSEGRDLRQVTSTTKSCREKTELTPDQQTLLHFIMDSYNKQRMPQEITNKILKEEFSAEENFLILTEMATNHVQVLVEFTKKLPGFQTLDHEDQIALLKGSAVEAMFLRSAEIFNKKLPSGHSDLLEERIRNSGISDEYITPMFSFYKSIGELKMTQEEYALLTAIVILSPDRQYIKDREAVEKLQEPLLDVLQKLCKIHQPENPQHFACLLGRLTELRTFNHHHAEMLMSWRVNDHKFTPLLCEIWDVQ
# Sequence of Peroxisome proliferator-activated receptor delta (Homo sapiens) (Q03181 whole entry, looked up): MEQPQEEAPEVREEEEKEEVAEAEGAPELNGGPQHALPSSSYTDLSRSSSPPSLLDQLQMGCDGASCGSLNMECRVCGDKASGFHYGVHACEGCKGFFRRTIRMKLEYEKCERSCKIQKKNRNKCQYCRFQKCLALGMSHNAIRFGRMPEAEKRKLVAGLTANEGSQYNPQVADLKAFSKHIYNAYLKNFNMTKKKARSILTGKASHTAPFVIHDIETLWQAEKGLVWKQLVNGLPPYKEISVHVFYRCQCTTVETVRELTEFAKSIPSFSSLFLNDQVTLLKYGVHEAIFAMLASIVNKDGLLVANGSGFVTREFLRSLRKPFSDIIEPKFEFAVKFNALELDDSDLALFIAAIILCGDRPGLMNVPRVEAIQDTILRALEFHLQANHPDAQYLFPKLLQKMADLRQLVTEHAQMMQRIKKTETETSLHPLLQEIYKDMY
# Sequence of Thyroid hormone receptor beta (Homo sapiens) (P10828 whole entry, looked up): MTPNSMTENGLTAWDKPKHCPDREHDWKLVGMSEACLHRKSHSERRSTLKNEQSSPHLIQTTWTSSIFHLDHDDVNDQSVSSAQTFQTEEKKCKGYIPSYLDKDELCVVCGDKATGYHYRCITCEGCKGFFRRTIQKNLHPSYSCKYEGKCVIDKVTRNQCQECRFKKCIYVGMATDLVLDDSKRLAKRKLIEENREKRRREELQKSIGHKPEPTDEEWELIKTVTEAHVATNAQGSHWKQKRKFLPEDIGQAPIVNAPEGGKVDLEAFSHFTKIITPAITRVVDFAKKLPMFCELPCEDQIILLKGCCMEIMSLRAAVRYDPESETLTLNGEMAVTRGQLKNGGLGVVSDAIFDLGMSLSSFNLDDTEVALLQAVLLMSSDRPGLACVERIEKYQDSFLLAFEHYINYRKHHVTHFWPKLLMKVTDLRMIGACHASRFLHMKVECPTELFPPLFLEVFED
smiles,measurement,setting,value
CCCOC(=O)c1ccccc1C(=O)OCCC,Potency,[1],inactive
same,Potency,[2],inactive
same,Potency,[3],inactive
same,Potency,[4],inactive
same,Potency,[5],inactive
same,Potency,[6],inactive
same,Potency,[7],inactive
same,Potency,[8],inactive
same,Potency,[9],inactive
same,Potency,[10],inactive
same,Potency,[11],inactive
same,Potency,[12],inactive
same,outcome,[13],inactive
same,Potency,[14],inactive
same,Potency,[15],inactive
same,outcome,[16],inactive
same,activation,[17],-0.825% (inactive) and -0.41% (inactive)
same,outcome,[18],inactive
same,max response,[19],2.17%
same,max response,[20],8.06% and -8.01%
same,Potency,[21],inactive
same,outcome,[22],inactive
same,max response,[23],3.93% and -2.34%
same,max response,[24],-20.7% (inactive) and -19.5% (inactive)
